Bioassay records deposited in PubChem by several laboratories.
A selection: hits, their analogues and other compounds. The true share with any hit is near 2.4%.
HTR2A ag – mouse Htr2a agonists via beta-arrestin recruitment, primary screen, cell-based, luminescence; CHO-K1 mHTR2A beta-arrestin complementation; percent of 30 µM serotonin response; activation, % at 7.6 µM; hit rate 0.66% among 360,000; AID 624169, 2012;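 active means activation above a run cutoff, the mean activation of all tested compounds plus 3 SD, cut at about 14% in these data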
Target sequence (P35363 whole entry, looked up): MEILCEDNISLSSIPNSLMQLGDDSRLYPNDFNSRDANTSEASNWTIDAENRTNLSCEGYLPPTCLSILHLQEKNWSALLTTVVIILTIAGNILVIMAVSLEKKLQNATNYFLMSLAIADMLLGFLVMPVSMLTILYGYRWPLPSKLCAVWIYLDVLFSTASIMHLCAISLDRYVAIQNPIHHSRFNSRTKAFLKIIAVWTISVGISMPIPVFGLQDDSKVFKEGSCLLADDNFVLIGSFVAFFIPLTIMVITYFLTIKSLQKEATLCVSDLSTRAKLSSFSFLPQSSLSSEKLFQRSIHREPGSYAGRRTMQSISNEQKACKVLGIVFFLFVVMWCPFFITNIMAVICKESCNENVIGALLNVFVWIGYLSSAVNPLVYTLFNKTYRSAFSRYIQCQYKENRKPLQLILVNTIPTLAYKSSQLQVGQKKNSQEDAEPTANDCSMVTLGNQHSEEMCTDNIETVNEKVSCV
NOD2 RIPK2 PPI – NOD2-RIPK2 binding disruptors in cells, primary screen, fluorescence, CHO cells, BLA complementation. CCF4 ratio. inhibition, % at 4.98 µM. hit rate 0.38% among 360,000. AID 624267, 2012; in the data active means inhibition above about 21%
CRFBP-R2 block – antagonists of CRF-BP/CRF-R2 complex, primary screen, cell-based, HEK293, calcium dye fluorescence, uHTS. CRF-induced calcium fluorescence. inhibition, % at 11.8 µM. hit rate 0.59% among 350,000;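 active means inhibition of the ligand-induced calcium signal above about 50% at the single tested concentration, limit read from the data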
TLR4 MyD88 comp – inhibitors of TLR4-MyD88 association in cells, primary screen, cell-based, HeLa CL3-4, BLA complementation, FRET ratio; hit rate 0.18% among 200,000; Toll-like receptor 4 (Homo sapiens) + Myeloid differentiation primary response protein …; inhibition, % at 8.4 µM; HeLa CL3-4 TLR4/MyD88 BLA complementation; in the data active means inhibition above about 25%
TLR9-MyD88 inh – inhibitors of TLR9-MyD88 association in cells, primary screen, cell-based, CHO, BLA complementation, fluorescence; Toll-like receptor 9 (Homo sapiens) + Myeloid differentiation primary response protein …; inhibition, % at 4.98 µM; hit rate 0.21% among 340,000; CCF4 FRET ratio; AID 504734, 2011;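 active means inhibition above the mean over all tested compounds plus 3 SD, cut at about 21% in these data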
ABHD5 PLIN5 PPI – ABHD5-PLIN5 interaction inhibitors, primary screen, cell lysate, split luciferase complementation, luminescence. Split G. princeps luciferase complementation, 4 h. inhibition, % at 4 µM. hit rate 0.78% among 360,000. Perilipin-5 (Homo sapiens) + 1-acylglycerol-3-phosphate O-acyltransferase ABHD5 (Homo …;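 active means inhibition above the mean inhibition across every tested compound plus 3 SD, cut at about 22% in these data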
ABHD5 PLIN5 conf – ABHD5-PLIN5 interaction inhibitors, confirmation, biochemical, luminescence. shares compounds with ABHD5 PLIN5 PPI. hit rate 67% among 2,200. inhibition, % at 4 µM; in the data active means inhibition above about 23%
HNF4 split-luc – HNF4 dimerization inhibitors, counter-screen for ABHD5-PLIN5 interaction inhibitor project, biochemical, split-luciferase complementation, luminescence | AID 651674, 2012 | hit rate 77% among 2,200 | inhibition, % at 4 µM | shares compounds with ABHD5 PLIN5 PPI;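 active means mean inhibition across replicate wells exceeding the computed hit threshold, cut at about 13% in these data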;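 further: light from luciferase halves that rejoin when HNF4 fusion proteins dimerize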
Large screens that a line does not name were inactive (follow-up assays come after a bar, where shown).

CCOC(=O)CNC(=O)CN1CCCN(S(=O)(=O)c2ccc(Br)s2)CC1	none
Cc1cc(C)c(C(CC(=O)c2cccs2)C(C#N)C#N)c(C)c1 (stereo not given)	ABHD5 PLIN5 PPI 24 | ABHD5 PLIN5 conf 64 | HNF4 split-luc 41
CN=c1c([N+](=O)[O-])nn(-c2ccc3c(c2)OCCO3)n1O	none
COc1cc(/C=N/n2c(-c3ccc4c(c3)NC(=O)CO4)csc2=Nc2cccc(C)c2)ccc1O	none
Cc1ccccc1CNC(=O)c1csc([C@@H]2C[C@H](O)[C@@H](CO)O2)n1	none (no result: CRFBP-R2 block, TLR4 MyD88 comp, TLR9-MyD88 inh)
CC(C)(C)C(=O)/C(=C/c1ccncc1)n1cncn1	ABHD5 PLIN5 PPI 29 | ABHD5 PLIN5 conf 51 | HNF4 split-luc 48
O=S(=O)(Nc1ccc(Cc2ccncc2)cc1)c1cccs1	none
CN(C)C(=O)c1cc2c(c(-c3cccc(-c4ccccc4F)c3)n1)[C@@H](CCO)N(S(C)(=O)=O)C2	none (no result: CRFBP-R2 block, TLR4 MyD88 comp, TLR9-MyD88 inh)
O=C(NCc1ccco1)c1cccc2c1C(=O)c1ccc(N3CCCC3)cc1S2(=O)=O	ABHD5 PLIN5 PPI 26 (no result: TLR4 MyD88 comp) | ABHD5 PLIN5 conf 33 | HNF4 split-luc 73
O=C(NCCCN1CCOCC1)c1ccc(CSc2ccc(Cl)cc2)cc1	ABHD5 PLIN5 PPI 27 | ABHD5 PLIN5 conf inactive | HNF4 split-luc inactive
Cc1ccc(S(=O)(=O)NC2CCCCC2)cc1C(=O)N1CCC(C(N)=O)CC1	ABHD5 PLIN5 PPI 36 (no result: TLR4 MyD88 comp) | ABHD5 PLIN5 conf inactive | HNF4 split-luc inactive
Cc1ccccc1Cn1ccc(NC(=O)c2nn3cccnc3c2Cl)n1	none
Nc1ncnc2c1ncn2[C@@H]1O[C@H](C(=O)Nc2cc(C(F)(F)F)cc(C(F)(F)F)c2)[C@@H](O)[C@H]1O	none (no result: CRFBP-R2 block, TLR4 MyD88 comp, TLR9-MyD88 inh)
CCc1nc2ccc(C(=O)Nc3ccc(Cl)c(Cl)c3)cn2c1N(C)Cc1ccc(OC)cc1	none (no result: CRFBP-R2 block, TLR4 MyD88 comp, TLR9-MyD88 inh)
COc1cc(OC)cc(C2=Cc3ccc(OC)cc3C(CC(C)=O)N2c2ccc(-c3cccs3)cc2)c1 (stereo not given)	none (no result: CRFBP-R2 block, TLR4 MyD88 comp, TLR9-MyD88 inh)
Cc1ccc(S(=O)(=O)N2CC3(O)CN(C(=O)OC(C)C)N(C(=O)OC(C)C)CC3(OC(=O)NCc3ccccc3)C2)cc1 (stereo not given)	none (no result: TLR4 MyD88 comp)
O=C(O)CCC(=O)Nc1ccc(F)cc1	none
COc1cc(OC)cc(C(=O)NC(=S)N(Cc2ccccc2)C(C)C)c1	ABHD5 PLIN5 PPI 45 (no result: TLR4 MyD88 comp) | ABHD5 PLIN5 conf 70 | HNF4 split-luc inactive
NC(=O)c1cc2cc(Br)ccc2oc1=NCc1ccccc1	ABHD5 PLIN5 PPI 62 | ABHD5 PLIN5 conf inactive | HNF4 split-luc 29
COC(=O)c1cnn(-c2nc(OC)cc(OC)n2)c1C	none
CCc1cccc2c(C(=O)CSc3nncn3-c3ccccc3OC)c[nH]c12	ABHD5 PLIN5 PPI 24 | ABHD5 PLIN5 conf inactive | HNF4 split-luc inactive
CC(=O)NC(Cc1cccc(F)c1)C(=O)NC1CCN(C(=O)c2cccc(C)c2)CC1 (stereo not given)	none
Cn1cnc([N+](=O)[O-])c1S(=O)(=O)c1ccc(Cl)cc1	ABHD5 PLIN5 PPI 49 | ABHD5 PLIN5 conf 75 | HNF4 split-luc 98
CCCN1CN=C(NS(=O)(=O)c2ccc(C)cc2)NC1	none (no result: TLR4 MyD88 comp)
CCc1nc2c(OCCOC)cccn2c1N(C)C(=O)c1ccco1	none (no result: CRFBP-R2 block, TLR4 MyD88 comp, TLR9-MyD88 inh)
Cc1cc(C)c(C#N)c(Sc2nc(C)c([N+](=O)[O-])c(C)c2C#N)n1	ABHD5 PLIN5 PPI 31 (no result: CRFBP-R2 block, TLR4 MyD88 comp, TLR9-MyD88 inh) | ABHD5 PLIN5 conf 36 | HNF4 split-luc 27
COC(=O)C[C@H]1C=C[C@H](NC(=O)C2CCOCC2)[C@@H](CO)O1	none (no result: CRFBP-R2 block, TLR4 MyD88 comp, TLR9-MyD88 inh)
Cc1cccc(NC(=O)C2=C(O)c3ccccc3N(C)S2(=O)=O)c1	none
CC1(C(=O)NS(=O)(=O)c2ccc(F)cc2F)CCN1C(=O)Cc1cccc2ccccc12 (stereo not given)	none (no result: CRFBP-R2 block, TLR4 MyD88 comp, TLR9-MyD88 inh)
O=C(NCC1CC1)c1cccs1	none (no result: CRFBP-R2 block, TLR4 MyD88 comp, TLR9-MyD88 inh)
CC(=O)N1c2ccccc2NC2=C(C(=O)CCC2)C1c1ccco1 (stereo not given)	ABHD5 PLIN5 PPI 30 | ABHD5 PLIN5 conf inactive | HNF4 split-luc 37
CC(O)CC(=O)OC[C@]12CC[C@H]3[C@@](C)(CC[C@H]4C(C)(C)CCC[C@]34C)[C@@H]1CC(C1=CC(=O)OC1O)O2 (stereo not given in full)	ABHD5 PLIN5 PPI 80 (no result: CRFBP-R2 block, TLR4 MyD88 comp, TLR9-MyD88 inh) | ABHD5 PLIN5 conf 97 | HNF4 split-luc 71
O=[N+]([O-])c1ccc(/C=N/Nc2ccc3ccccc3c2)o1	ABHD5 PLIN5 PPI 28 | ABHD5 PLIN5 conf 31 | HNF4 split-luc 17
CCc1ccc(C#CC2=CC(=O)CC(C)(C)C2)cc1	none (no result: TLR4 MyD88 comp)
C=CCn1c(SCC(=O)NCCCC(=O)OCC)nc2scc(-c3ccco3)c2c1=O	ABHD5 PLIN5 PPI 30 | ABHD5 PLIN5 conf inactive | HNF4 split-luc 13
COc1ccc2oc(=O)c(C(=O)NCc3ccco3)cc2c1	ABHD5 PLIN5 PPI 34 | ABHD5 PLIN5 conf inactive | HNF4 split-luc inactive
COc1ccc(N(CC(=O)NCCc2ccc(C)cc2)S(=O)(=O)c2c(C)noc2C)cc1	none (no result: TLR4 MyD88 comp)
Cn1c(=O)c2c(ncn2CC(=O)N/N=C/C=C/c2ccco2)n(C)c1=O	ABHD5 PLIN5 PPI 31 (no result: TLR4 MyD88 comp) | ABHD5 PLIN5 conf inactive | HNF4 split-luc 32
CCC1CSC(Nc2ccc(C(=O)/C=C/c3ccc(Br)cc3)cc2)=N1 (stereo not given)	ABHD5 PLIN5 PPI 24 | ABHD5 PLIN5 conf 52 | HNF4 split-luc 39
CCN1CCC(O)(/C=C/c2ccc(C(C)C)cc2)C(C(=O)/C=C/c2ccc(C(C)C)cc2)C1 (stereo not given)	ABHD5 PLIN5 PPI 67 (no result: TLR4 MyD88 comp) | ABHD5 PLIN5 conf 78 | HNF4 split-luc 79
CC(Sc1ccsc1[N+](=O)[O-])C(=O)NCc1ccco1 (stereo not given)	ABHD5 PLIN5 PPI 28 | ABHD5 PLIN5 conf inactive | HNF4 split-luc 21
CC1=NNC(=O)/C1=C\c1cn(-c2ccccc2)nc1-c1ccc(Cl)cc1	ABHD5 PLIN5 PPI 32 | ABHD5 PLIN5 conf 56 | HNF4 split-luc 91
CC(C)C(=O)NC(c1ccc(Cl)cc1Cl)c1ccc2cccnc2c1O (stereo not given)	ABHD5 PLIN5 PPI 29 (no result: TLR4 MyD88 comp) | ABHD5 PLIN5 conf inactive | HNF4 split-luc inactive
O=C(CC(Nc1ccccc1)c1ccc(F)cc1)c1ccccc1 (stereo not given)	none
Cc1ccsc1C(=O)N1CCC1(C)C(=O)Nc1ccc2c(c1)OCCO2 (stereo not given)	none (no result: CRFBP-R2 block, TLR4 MyD88 comp, TLR9-MyD88 inh)
C[C@@H]1ON(C)[C@H]2C[C@H]3c4[nH]c5ccc(-c6ccc7c(c6)OCO7)cc5c4CCN3C[C@@H]12	none (no result: TLR4 MyD88 comp)
